In PubChem BioAssay (Tox21):
Values joined by “and” are separate entries in the source; they are usually repeats but may differ in a detail not shown here. Equal values may be shown once. Inconclusive results are not listed. A call without a number means that no potency is given here. A structure can be active in one record and inactive in another. Active and inactive are the calls of the source. Calls follow the shape of the dose curve; as a rule, active = well fitted cell-killing curve with a large enough effect in the repeat runs; inconclusive = weak or mixed curves, or effect the other way; inactive = flat fitted curve, though single readings scatter.

Assay: qHTS RealTime-Glo MT Cell Viability Assay in HEK293 cells - 32 hour (AID 1224868); also: nearly all actives have a fitted effect of over 50% in size
Details: RealTime-Glo luminescence; series mostly up to 76.8 µM
Description: National Center for Advancing Translational Sciences [NCATS]
NIH Chemical Genomics Center [NCGC]
U.S. Environmental Protection Agency [EPA]
National Institutes of Environmental Health Sciences [NIEHS]
National Toxicology Program [NTP]
U.S. Food and Drug Administration [FDA]
Measure of cell viability is critical in the cell-base assay. Analysis of cell viability is necessary for the characterization of cell responses to cytotoxic drugs and environmental stress. A RealTime-Glo MT Cell Viability Assay to monitor cell viability in real time of continues cell culture during 40 hours of compound treatment was used to screen Tox21 10K library compounds in Hek293 cells. The RealTime-Glo MT Cell Viability Assay is a nonlytic, homogeneous, bioluminescent method to measure cell viability in real time using a simple, plate-based method. The assay involves adding NanoLuc luciferase and a cell-permeant prosubstrate to cells in culture. Viable cells reduce the proprietary prosubstrate to generate a substrate for NanoLuc luciferase. This substrate diffuses from cells into the surrounding culture medium, where it is rapidly used by the NanoLuc Enzyme to produce a luminescent signal. The signal correlates with the number of viable cells, making the assay well suited for cytotoxicity studies.
Tox21 Assay Protocol Summary:
The mixture of Hek293 cell suspension and reagents were dispensed at 600cells/6 ul/well in 1536-well tissue culture treated black solid bottom plates using a Multidrop dispenser. After the assay plates were incubated at a 37 C/5% CO2 incubator for 5 hours, 23 nL of compounds dissolved in DMSO, positive and negative controls was transferred to the assay plate by a pintool work station. The plates were incubated at 37 C for 40 hours. The luminescence intensity were measured at 0h, 8h, 16h, 24h, 32h and 40h time points using ViewLux plate reader during compound treatment.
Potency is read from the fitted curve at half-maximal effect.

Q: For `C1COC(NC(C2CC2)C2CC2)=N1`, which Potency is on record?
A: The Potency was “inactive”.

Q: For `O=C1Nc2ccccc2C1(c1ccc(O)cc1)c1ccc(O)cc1`, which Potency is on record?
A: The Potency was 49 µM (active) and inactive.

Q: Which Potency does the source give for `CC1=C(C=O)C(C)(C)CC=C1` here?
A: Its Potency is “inactive”.

Q: With `NCCO` as the compound, how does the Potency read?
A: Its Potency is “inactive”.

Q: For `CC1=CC(=O)c2ccccc2C1=O`, which Potency is on record?
A: Its Potency is 15.5 µM (active).

Q: Which Potency does the source give for `CCOc1ccccc1C(N)=O` here?
A: Its Potency is “inactive”.

Q: For `C[N+]1([O-])CCOCC1`, which Potency is on record?
A: The Potency was “inactive”.

Q: For `COC(=O)c1cccc(C(=O)OC)c1`, which Potency is on record?
A: The Potency was “inactive”.

Q: Which Potency does the source give for `Cc1scc2c1N(C(=O)CN1CCN(C)CC1)c1ccccc1NC2=O` here?
A: The Potency was “inactive”.

Q: With `CC(C)CCOCc1ccccc1` as the compound, how does the Potency read?
A: The Potency was “inactive”.

Q: Which Potency does the source give for `CN1C(=O)c2ccc([N+](=O)[O-])cc2C1=O` here?
A: The Potency was “inactive”.

Q: For `CC1COC(=O)O1` (stereo not given), which Potency is on record?
A: The Potency was “inactive”.

Q: With `c1cnc2cc3c(cc2n1)C1CNCC3C1` as the compound, how does the Potency read?
A: The Potency was “inactive”.

Q: Which Potency does the source give for `Cc1cc(OCCOCC[N+](C)(C)Cc2ccccc2)ccc1C(C)(C)CC(C)(C)C` here?
A: The Potency was 10.9 µM (active) and 7.56 µM (active).

Q: With `CC(COc1ccccc1)N(CCCl)Cc1ccccc1` (stereo not given) as the compound, how does the Potency read?
A: The Potency was 49.5 µM (active) and 49 µM (active).

Q: With `Cc1ccnc2c1NC(=O)c1cccnc1N2C1CC1` as the compound, how does the Potency read?
A: The Potency was “inactive”.

Q: With `Oc1c(Cl)cc(Cl)cc1Sc1cc(Cl)cc(Cl)c1O` as the compound, how does the Potency read?
A: Its Potency is 19.5 µM (active) and 15.5 µM (active).

Q: With `CCN(CC)C(=O)Nc1ccc(OCC(O)CNC(C)(C)C)c(C(C)=O)c1` (stereo not given) as the compound, how does the Potency read?
A: Its Potency is “inactive”.

Q: For `O=C(O)Cn1cnnn1`, which Potency is on record?
A: The Potency was “inactive”.

Q: With `CC(C)(C)c1ccccc1` as the compound, how does the Potency read?
A: Its Potency is “inactive”.

Q: With `CCN(CC)c1ccc2c(C)cc(=O)oc2c1` as the compound, how does the Potency read?
A: The Potency was 34.9 µM (active).

Q: Which Potency does the source give for `c1cc(C(c2ccc(OCC3CO3)cc2)C(c2ccc(OCC3CO3)cc2)c2ccc(OCC3CO3)cc2)ccc1OCC1CO1` (stereo not given) here?
A: Its Potency is “inactive”.

Q: For `Nc1ccc2cc3ccccc3cc2c1`, which Potency is on record?
A: The Potency was “inactive”.

Q: With `O=C(O)c1cc(Cl)cc(Cl)c1` as the compound, how does the Potency read?
A: The Potency was “inactive”.

Q: Which Potency does the source give for `O=C1OC2(c3ccc(O)cc3Oc3cc(O)ccc32)c2ccccc21` here?
A: Its Potency is “inactive”.

Q: Which Potency does the source give for `CCCNC(C)C(=O)Nc1ccccc1C` (stereo not given) here?
A: The Potency was “inactive”.

Q: For `O=C(O)CCc1ccccc1`, which Potency is on record?
A: Its Potency is “inactive”.

Q: For `CC[C@@H](N)CO`, which Potency is on record?
A: Its Potency is “inactive”.

Q: Which Potency does the source give for `CCN(CC)C(=S)SSC(=S)N(CC)CC` here?
A: The Potency was 174 nM (active) and 89.1 nM (active) and 13.4 µM (active).

Q: For `O=Nc1ccc(Nc2ccccc2)cc1`, which Potency is on record?
A: Its Potency is 6.2 µM (active) and 9.77 µM (active).

Q: For `CCCCCCC(O)CCCCCCCCCCC(=O)O` (stereo not given), which Potency is on record?
A: Its Potency is “inactive”.

Q: With `CCC(C)(Oc1ccc(C2(c3ccc(OC(C)(CC)C(=O)O)cc3)CCCCC2)cc1)C(=O)O` (stereo not given) as the compound, how does the Potency read?
A: Its Potency is “inactive”.

Q: With `COc1ccc(COC(C)=O)cc1` as the compound, how does the Potency read?
A: Its Potency is “inactive”.

Q: With `O` as the compound, how does the Potency read?
A: The Potency was “inactive”.

Q: With `O=C(Oc1ccccc1)c1ccccc1O` as the compound, how does the Potency read?
A: Its Potency is “inactive”.

Q: For `Cc1cc(C2(c3cc(C)c(O)cc3C)OS(=O)(=O)c3ccccc32)c(C)cc1O`, which Potency is on record?
A: The Potency was “inactive”.

Q: With `Cc1occc(=O)c1OC(=O)C(C)C` as the compound, how does the Potency read?
A: The Potency was “inactive”.

Q: For `C=CC(=O)OCCCCCCCC`, which Potency is on record?
A: Its Potency is “inactive”.

Q: For `CN(C)c1ccc(C(=C2C=CC(=[N+](C)C)C=C2)c2ccccc2)cc1`, which Potency is on record?
A: Its Potency is 2.13 µM (active) [middle of 4 runs].

Q: Which Potency does the source give for `BrC1CCC(Br)C(Br)CCC(Br)C(Br)CCC1Br` (stereo not given) here?
A: The Potency was “inactive”.
